From PubChem BioAssay (NCATS)
Values joined by “and” are separate entries in the source; they are usually repeats but may differ in a detail not shown here. Identical values can stand only once. Records with an inconclusive call do not appear. Active and inactive are the calls of the source. Unless noted, calls follow the shape of the dose curve; as a rule, active = well fitted curve in the direction sought with a large enough effect; inconclusive = small, poorly fitted or top-dose-only effect, or another doubt; inactive = no such curve, though single readings can be large; an effect the other way counts as inactive or inconclusive.

Columns and labels:
[1] = molecular target: Guanine nucleotide-binding protein G(i) subunit alpha-1 (Homo sapiens) (UniProt P63096); assay: qHTS Assay for Inhibitors of RGS12 GoLoco Motif Activity (Green Fluorophore) (AID 879); settings: Galphai1/FITC-RGS12 GoLoco peptide, fluorescence polarization; series mostly up to 57.1 µM;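 also: negative values mean loss of peptide binding seen as reduced polarization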
Sequence of Guanine nucleotide-binding protein G(i) subunit alpha-1 (Homo sapiens) (P63096 whole entry, looked up): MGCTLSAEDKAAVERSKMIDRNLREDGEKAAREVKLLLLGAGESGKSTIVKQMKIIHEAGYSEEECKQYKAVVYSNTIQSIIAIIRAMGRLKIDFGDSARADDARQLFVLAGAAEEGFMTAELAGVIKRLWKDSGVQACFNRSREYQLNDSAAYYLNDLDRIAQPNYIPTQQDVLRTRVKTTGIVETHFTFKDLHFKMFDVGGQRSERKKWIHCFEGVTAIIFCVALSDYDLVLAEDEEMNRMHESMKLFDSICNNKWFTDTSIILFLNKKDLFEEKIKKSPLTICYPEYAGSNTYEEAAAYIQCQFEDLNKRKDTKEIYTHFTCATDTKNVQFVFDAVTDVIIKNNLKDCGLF
Procedure, shortened: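 Fluorescence polarization assay: 50 nM Gαi1 with 10 nM FITC-labeled RGS12 GoLoco peptide in 10 mM Tris pH 7.5, 150 mM NaCl, 0.1 mM GDP, 0.05% NP40, 10 min at room temperature with compound.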

[2] = Cellular Toxicity (caspase-3) N2a (AID 665); settings: N2a cells, luminescence, normalized: DMSO 0%, 10 µM staurosporine 100%; series mostly up to 92.2 µM;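 also: compound exposure lasted 16 h at 37 °C before readout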
Procedure, shortened: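 Plated mouse neuroblastoma N2a cells received titrated compounds for 16 h in complete medium. Caspase activity was then detected with a peptide-aminoluciferin luminescent reagent.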

[3] = Cellular Toxicity (caspase-3) NIH 3T3 (AID 666); settings: NIH 3T3 caspase-3 activation, apoptosis/toxicity, 0% DMSO, 100% is 100 µM tamoxifen; series mostly up to 92.2 µM
Procedure, shortened: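 Concentration-response qHTS in NIH 3T3 mouse fibroblasts scores caspase-3/7 activation as rising luminescence after 16 hr compound exposure. Signals are scaled between DMSO-only and 100 uM tamoxifen.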

[4] = Cellular Toxicity (caspase-3) Renal Proximal Tubule (AID 667); settings: renal proximal tubule cells, primary cells freshly taken from rat, solvent-only wells 0%, staurosporine 100%; series mostly up to 91.7 µM;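 also: cells exposed to compound for 16 hours at 37 °C before detection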
Procedure, shortened: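 Caspase-Glo 3/7 read-out, rat primary kidney proximal tubule cells. Compound exposure 16 h, 37 °C; detection after 1 h at RT. Activity scaled to DMSO and 10 uM staurosporine.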

[5] = molecular target: Cytochrome P450 2C9 (Homo sapiens) (UniProt P11712); assay: qHTS Assay for Inhibitors and Substrates of Cytochrome P450 2C9 (AID 883); settings: recombinant CYP2C9, luciferin-H luminescence, 60 min; series mostly up to 57.1 µM; also: nearly all actives have a fitted effect of over 60% in size; also: potency is read from the fitted curve at half-maximal effect
Sequence of Cytochrome P450 2C9 (Homo sapiens) (P11712 whole entry, looked up): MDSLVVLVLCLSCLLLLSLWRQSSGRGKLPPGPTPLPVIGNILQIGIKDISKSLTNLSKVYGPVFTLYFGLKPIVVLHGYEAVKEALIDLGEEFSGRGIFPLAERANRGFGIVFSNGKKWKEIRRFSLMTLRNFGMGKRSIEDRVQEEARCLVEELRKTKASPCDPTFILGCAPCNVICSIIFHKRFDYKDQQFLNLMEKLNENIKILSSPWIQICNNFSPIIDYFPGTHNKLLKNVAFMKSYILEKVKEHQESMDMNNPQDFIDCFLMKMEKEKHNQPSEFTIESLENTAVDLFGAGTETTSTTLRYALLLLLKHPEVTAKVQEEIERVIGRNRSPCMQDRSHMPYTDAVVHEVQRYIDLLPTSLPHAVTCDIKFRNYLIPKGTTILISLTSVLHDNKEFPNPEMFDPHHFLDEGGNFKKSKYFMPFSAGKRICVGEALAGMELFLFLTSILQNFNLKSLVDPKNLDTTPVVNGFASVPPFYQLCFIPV
Procedure, shortened: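 Human CYP2C9 (10nM) hydroxylated Luciferin-H (100uM, at its KM) to luciferin in 25mM KPO4. Compound was preincubated 10 min at 37C, then NADPH regeneration started a 60 min reaction at 37C. Luminescence was read after detection reagent, normalized to 57uM sulphaphenazole.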

[6] = molecular target: Cytochrome P450 2D6 (Homo sapiens) (UniProt P10635); assay: qHTS Assay for Inhibitors and Substrates of Cytochrome P450 2D6 (AID 891); settings: recombinant CYP2D6, luciferin-ME EGE luminescence; series mostly up to 57.1 µM; also: nearly all actives have a fitted effect of over 60% in size; also: potency is read from the fitted curve at half-maximal effect
Sequence of Cytochrome P450 2D6 (Homo sapiens) (P10635 whole entry, looked up): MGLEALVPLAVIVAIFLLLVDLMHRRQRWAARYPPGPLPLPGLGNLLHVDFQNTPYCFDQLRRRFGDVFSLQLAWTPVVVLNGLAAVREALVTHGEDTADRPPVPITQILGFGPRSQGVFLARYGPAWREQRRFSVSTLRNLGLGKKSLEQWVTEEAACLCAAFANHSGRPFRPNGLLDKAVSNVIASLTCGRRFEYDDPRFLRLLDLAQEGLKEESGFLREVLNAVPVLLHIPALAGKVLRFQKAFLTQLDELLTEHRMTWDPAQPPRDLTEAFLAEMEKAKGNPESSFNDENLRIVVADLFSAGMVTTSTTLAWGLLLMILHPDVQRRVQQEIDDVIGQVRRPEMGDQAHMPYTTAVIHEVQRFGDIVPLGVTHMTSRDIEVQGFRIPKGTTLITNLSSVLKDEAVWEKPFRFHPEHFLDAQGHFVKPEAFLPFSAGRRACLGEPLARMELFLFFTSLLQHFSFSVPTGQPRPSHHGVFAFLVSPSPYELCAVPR
Procedure, shortened: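 Human CYP2D6 (5 nM) with 30 uM Luciferin-ME EGE (at Km) in 100 mM KPO4, compound preincubated 10 min, then NADPH regeneration system for 60 min at room temperature. Luciferin read by luminescence; normalized to 1.43 uM quinidine.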

[7] = molecular target: Cytochrome P450 2C19 (Homo sapiens) (UniProt P33261); assay: qHTS Assay for Inhibitors and Substrates of Cytochrome P450 2C19 (AID 899); settings: recombinant CYP2C19, luciferin-H EGE luminescence; series mostly up to 57.1 µM; also: nearly all actives have a fitted effect of over 60% in size
Sequence of Cytochrome P450 2C19 (Homo sapiens) (P33261 whole entry, looked up): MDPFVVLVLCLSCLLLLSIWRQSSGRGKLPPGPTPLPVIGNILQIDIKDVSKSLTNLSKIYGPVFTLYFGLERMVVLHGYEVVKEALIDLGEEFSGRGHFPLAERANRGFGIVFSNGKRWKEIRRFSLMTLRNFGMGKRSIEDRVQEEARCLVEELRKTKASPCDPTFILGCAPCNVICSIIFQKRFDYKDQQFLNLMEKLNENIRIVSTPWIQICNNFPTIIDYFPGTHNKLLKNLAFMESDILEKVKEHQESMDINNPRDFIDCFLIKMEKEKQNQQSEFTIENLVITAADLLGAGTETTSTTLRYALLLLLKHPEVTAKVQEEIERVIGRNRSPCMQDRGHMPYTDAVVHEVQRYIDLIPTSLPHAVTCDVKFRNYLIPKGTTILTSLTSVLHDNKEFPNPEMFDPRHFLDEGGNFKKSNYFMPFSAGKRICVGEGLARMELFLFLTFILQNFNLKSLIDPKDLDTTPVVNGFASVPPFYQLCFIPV
Procedure, shortened: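 Human CYP2C19 (5nM) with Luciferin-H EGE at 10uM (its KM) in 50mM KPO4 was preincubated with compound for 10 min at 37C. NADPH regeneration started a 60 min 37C reaction. Luciferin was read by luminescence, normalized to 57uM ketoconazole.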

[8] = molecular target: Cytochrome P450 3A4 (Homo sapiens) (UniProt P08684); assay: qHTS Assay for Inhibitors and Substrates of Cytochrome P450 3A4 (AID 884); settings: recombinant CYP3A4, Luciferin-PPXE luminescence; series mostly up to 57.1 µM; also: nearly all actives have a fitted effect of over 50% in size; also: potency is read from the fitted curve at half-maximal effect
Sequence of Cytochrome P450 3A4 (Homo sapiens) (P08684 whole entry, looked up): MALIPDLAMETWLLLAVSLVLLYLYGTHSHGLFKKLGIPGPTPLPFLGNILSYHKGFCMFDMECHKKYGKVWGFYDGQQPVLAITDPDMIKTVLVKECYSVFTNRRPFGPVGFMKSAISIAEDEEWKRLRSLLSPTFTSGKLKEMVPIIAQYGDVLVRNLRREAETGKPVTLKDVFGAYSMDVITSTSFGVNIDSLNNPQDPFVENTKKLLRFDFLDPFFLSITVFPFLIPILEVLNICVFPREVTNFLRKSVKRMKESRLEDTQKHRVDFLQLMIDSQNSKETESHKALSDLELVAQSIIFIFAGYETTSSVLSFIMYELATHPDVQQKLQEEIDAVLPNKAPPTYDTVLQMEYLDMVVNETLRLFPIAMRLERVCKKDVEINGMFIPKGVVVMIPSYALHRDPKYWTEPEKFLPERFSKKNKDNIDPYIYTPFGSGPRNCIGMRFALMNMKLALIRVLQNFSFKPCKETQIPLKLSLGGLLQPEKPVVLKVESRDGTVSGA
Procedure, shortened: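 20 nM human CYP3A4 with 25 uM Luciferin-PPXE (at KM) in 200 mM KPO4, preincubated 10 min with compound; NADPH regeneration started a 60 min RT reaction. Luciferin detected by luminescence, normalized to 57 uM ketoconazole as full inhibition.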

[9] = molecular target: Cytochrome P450 3A4 (Homo sapiens) (UniProt P08684); assay: qHTS Assay for Activators of Cytochrome P450 3A4 (AID 885); settings: recombinant CYP3A4, Luciferin-PPXE luminescence, 60 min; series mostly up to 57.1 µM; also: nearly all actives have a fitted effect of over 65% in size
Procedure, shortened: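 Human CYP3A4 (20 nM) with Luciferin-PPXE at 25 uM (its KM) in 200 mM KPO4; 10 min compound preincubation, then NADPH regeneration and 60 min reaction at RT. Luciferin read by luminescence; normalized to 57 uM ketoconazole full inhibition.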

[10] = qHTS Assay for Identification of Small Molecule Antagonists for NFkB Signaling Pathway (AID 895; active = well fitted inhibition curve with a large enough effect in the signal ratio, with a control signal flat, not every such curve was filed as active; the % refers to the signal ratio; also: potency is read from the fitted curve at half-maximal effect); settings: NFkB beta-lactamase reporter cells, FRET ratio 460/530, stimulated with 10 pM TNF alpha; series mostly up to 38.3 µM
Procedure, shortened: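 NFkB-bla ME-180 cervical carcinoma cells with beta-lactamase reporter under NFkB response element; compounds added, then TNF alpha at 10 pM final (EC50), 5 h at 37 C. LiveBLAzer substrate 2 h, room temperature; emission 460/530 nm at 405 nm excitation.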

Measured: Potency

Nc1nc2ccc(OC(F)(F)F)cc2s1
inactive: [1]

NS(=O)(=O)c1cc2c(cc1Cl)NC=NS2(=O)=O
inactive: [2] | [3] | [4] | [1]

N=c1nc(N2CCCCC2)cc(N)n1O
inactive: [1] | [5] | [6] | [7]

Cc1[nH]c(=O)c(C#N)cc1-c1ccc2nccn2c1
inactive: [1]

Cc1[nH]c(=O)c(C#N)cc1-c1ccncc1
inactive: [1]

CC(C)(Sc1ccc(CCN(CCCCC2CCCCC2)C(=O)NC2CCCCC2)cc1)C(=O)O
inactive: [1] | [9] | [6] | [7]
active: [5] 31.6 µM | [8] 3.98 µM | [10] 14.1 µM

NCCc1ccc(O)c(O)c1
inactive: [1]

Cc1cn[nH]c1
inactive: [1]

CNC[C@H](O)c1cccc(O)c1
inactive: [1]

C1COC(NC(C2CC2)C2CC2)=N1
inactive: [1] | [5] | [9] | [7]
active: [6] 398 nM

NC[C@H](O)c1ccc(O)c(O)c1
inactive: [1]

Cn1cnc([N+](=O)[O-])c1Sc1ncnc2nc[nH]c12
inactive: [2] | [3] | [4] | [1] | [10]

CN1CCN(CCCN2c3ccccc3Sc3ccc(C(F)(F)F)cc32)CC1
inactive: [1]

CCCC(CCC)C(=O)O
inactive: [2] | [3] | [4] | [1] | [8]

CCOC(=O)C1=C[C@@]2(CC)CCCN3CCc4c(n1c1ccccc41)[C@H]32
inactive: [1] | [5] | [9] | [7]
active: [6] 39.8 µM and 6.31 µM

N[C@@H]1CONC1=O
inactive: [1] | [5] | [9]

O=NN(CCCl)C(=O)NCCCl
inactive: [1]

O=c1[nH]cnc2[nH]ncc12
not listed: [9] | [10]
inactive: all other assays above

CC(=O)Oc1ccccc1C(=O)O
not listed: [9] | [10]
inactive: all other assays above

NC(N)=NC(=O)c1nc(Cl)c(N)nc1N
inactive: [2] | [3] | [4] | [1] | [8] | [10]

NC(=O)c1cnccn1
not listed: [9] | [10]
inactive: all other assays above

Clc1cccc(Cl)c1NC1=NCCN1
active: [5] 7.94 µM

COc1ccc2nc(S(=O)Cc3ncc(C)c(OC)c3C)[nH]c2c1 (centres undefined)
inactive: [5]
